Data as given in ChEMBL document CHEMBL4513216, “Probing the Open Global Health Chemical Diversity Library for Multistage-Active Starting Points for Next-Generation Antimalarials” (ACS Infect Dis, 2020).
Among all 68,000 compounds or so, about 2,700 (4%) showed an effect of 50% or more. The full list was thinned out, with strong results kept by preference.

These compounds were tested on Plasmodium berghei (assay: Screen against P. berghei liver stage (PbLuc), transformed with Luciferase, at 2uM). Details: tested at 2 uM.
Format: functional, HepG2
Work on `C[C@H]1C[C@H]2CN(S(=O)(=O)c3ccc(F)cc3)CC[C@@H]2O1` yielded an INHIBITION of -21.77%. Work on `CCN(CC)CCN1CC[C@H]2OCC[C@@]2(C(=O)N2CCOCC2)C1` yielded an INHIBITION of 41.38%. Work on `Cc1cc2c(cc1C)OC1(C=C2)CCN(CC(=O)N2CCOCC2)CC1` yielded an INHIBITION of 54.2%. `Cc1noc(C)c1CCC(=O)N1CCCC(n2ccnc2C)C1` (stereo not given) was tested, and the INHIBITION was 11.18%. For `N#CCCCOc1cccnc1NC(=O)CCC1CCCC1`, the INHIBITION was -54.22%. For `Cc1nn(C)c(N(C)C)c1CNCCC(=O)NC1CCCC1`, the INHIBITION was 41.76%. In the case of `CCOCCN1CCN(Cc2nnc(C3CC3)o2)CC1CC` (stereo not given), the INHIBITION is reported as -0.55%. In the case of `CC(=O)NCCNC(=O)Nc1ccc(Br)cc1C(C)C`, the INHIBITION is reported as -34.04%. Work on `Cc1ccc2c(c1)CN(C(=O)C1CCCCC1)C(CN(C)C)CO2` (stereo not given) yielded an INHIBITION of 38.1%. In the case of `COc1ccc(Br)cc1NCC(=O)NC(C)(C#N)C1CC1` (stereo not given), the INHIBITION is reported as -0.46%. For `CC(C)Cc1nc(CN2CCOC(Cn3cccn3)C2)no1` (stereo not given), the INHIBITION was -20.61%. Compound `CNc1cncc(C2CCN(C(=O)c3coc(C)n3)CC2)n1` has an INHIBITION of -16.56%. For `COc1cc(N2C[C@H]3CN(Cc4ccccn4)C[C@H]3C2)ncn1`, the INHIBITION was -37.2%. Work on `COCCN1CCCn2cnc(CNC3CCCC3)c2C1` yielded an INHIBITION of -24.29%. Work on `CCn1ccnc1CN(C)Cc1nc(Cc2ccccc2F)no1` yielded an INHIBITION of 36.34%. With `CC(C)(C)c1nnc(CN2CCCC(Cn3cncn3)C2)o1` (stereo not given) the INHIBITION was 15.31%. In the case of `O=C1NCC2(CCN(C(=O)c3ccc4c(c3)CCCO4)CC2)O1`, the INHIBITION is reported as 50.59%. With `CCCc1noc(CCCC(=O)N2CCCC2c2cnn(C)c2)n1` (stereo not given) the INHIBITION was 54.99%. Work on `CCS(=O)(=O)N1CCC2(CCN(Cc3ccc(C)o3)C2)C1` (stereo not given) yielded an INHIBITION of 9.53%. With `Cc1n[nH]c(C)c1NC(=O)CN1CCOC(Cn2cccn2)C1` (stereo not given) the INHIBITION was 37.52%. For `CC(CNCC1(S(C)(=O)=O)CCOCC1)c1ccc(F)cc1` (stereo not given), the INHIBITION was 29.28%. `CN(CCCc1ccc(C(F)(F)F)cc1)Cc1nccn1C` gave an INHIBITION of 59.08%. Work on `CCc1nc2n(n1)CC(NCc1cc(OC)c3c(c1)OCO3)CC2` (stereo not given) yielded an INHIBITION of 40.24%. In the case of `CCCOc1cc(C)ccc1NC(=O)N(C)C`, the INHIBITION is reported as -59.32%. For `Cn1ncc2c(=O)[nH]c(CN(Cc3ccco3)C3CC3)nc21`, the INHIBITION was 5.09%. Compound `CC(C)c1nccn1C(C)C(=O)NC1Cc2ccccc2C1` (stereo not given) has an INHIBITION of 51.72%. Compound `CCC(=O)c1cccc(S(=O)(=O)NC(C)C#N)c1` (stereo not given) has an INHIBITION of 31.51%. In the case of `Cc1cc(CN(C)C(=O)c2ccc(F)c(C(F)(F)F)c2)no1`, the INHIBITION is reported as 46.52%. `CCN1CC2(CC1=O)CN(Cc1ccco1)CCN(C(=O)C(C)C)C2` (stereo not given) gave an INHIBITION of -47.39%. For `CCSc1ncc(-c2nccn2CCN(C)C)cn1`, the INHIBITION was 59.03%. For `CC(=O)N1CCC(C(=O)NCCN2CCCCC2)CC1`, the INHIBITION was 18.97%. In the case of `CCc1ccc(S(=O)(=O)Nc2ccn(CC(=O)OC)n2)cc1`, the INHIBITION is reported as 11.9%. `CCc1noc(C(C)N2CCN(c3ccc(C#N)cn3)CC2)n1` (stereo not given) showed an INHIBITION of -30.71%. Compound `COc1ccc(-c2nnc(SC(C)C(=O)NC(C)(C)C)[nH]2)c(OC)c1` (stereo not given) has an INHIBITION of -42.16%. For `Cc1cc(C(C)(O)CNC(=O)c2ccc(Br)o2)c(C)o1` (stereo not given), the INHIBITION was 27.32%. `COc1ccnc(NC2CCN(CC(=O)Nc3ccccc3)CC2)n1` was tested, and the INHIBITION was -37.65%. With `Cc1c(F)cccc1S(=O)(=O)NC(C)(C)CN` the INHIBITION was 36.53%. `Cc1ccc(-c2ccc(Cl)nn2)cc1S(=O)(=O)N1CCOCC1` gave an INHIBITION of 4.88%. Work on `Cc1nc(N2CCOCC2)nc2c1CCN(C(=O)NC1CCCC1)CC2` yielded an INHIBITION of 51.57%. `CC(C)C(=O)NC1COC2(CCN(C(=O)c3cccnc3)CC2)C1` (stereo not given) gave an INHIBITION of 9.53%. `CCN1CC2(CCC1=O)CCN(Cc1cscn1)CC2` was tested, and the INHIBITION was 50.32%. `CC(C)n1cnc2c(N3CCCC3)nc(C3CCNCC3)cc21` was tested, and the INHIBITION was 14.39%. With `Cc1csc(C2CCCN(C(=O)c3cccc4c3OCO4)C2)n1` (stereo not given) the INHIBITION was 57.11%. `COc1cc(CN2CCCCCC2c2cccs2)cc(OC)c1O` (stereo not given) gave an INHIBITION of 50.46%. For `CC(C)C(=O)N(C)Cc1nnc2n1CCCCC2`, the INHIBITION was 21.82%. `Cn1ccnc1CN1CCc2ncnc(N3CCCC(C#N)C3)c2CC1` (stereo not given) gave an INHIBITION of 23.64%. `Cc1cnn(C2CCCN(C(=O)Cc3ccc4c(c3)CCO4)C2)c1` (stereo not given) showed an INHIBITION of 11.95%. `CCO[C@@H]1CCN(C(=O)c2ccnnc2)[C@@H]1Cc1cnn(C)c1` showed an INHIBITION of 18.15%. `Cc1ccc(CN2CC[C@H]3C[C@H](C(=O)N(C)C)O[C@H]3C2)cc1` was tested, and the INHIBITION was 22.5%. With `N#Cc1ccc(SCCOCCO)c(F)c1` the INHIBITION was 53.63%. Compound `Cc1ccc(NC(=O)CNC(C)CN2CCCCC2)c(F)c1` (stereo not given) has an INHIBITION of 64.35%. For `O=C(NC1CC1)c1cn(C2CCN(c3cc(C4CC4)ncn3)CC2)nn1`, the INHIBITION was -26.81%. In the case of `CN1CCCN(C(=O)c2cccc(S(=O)(=O)NCC3(C)COC3)c2)CC1`, the INHIBITION is reported as -35.07%. For `Cc1ccc(C(=O)N2CCO[C@H]3[C@H](OCc4ccccn4)CC[C@@H]32)o1`, the INHIBITION was 30.96%. With `CCN1C(=O)CO[C@@H]2CN(C(=O)C3CCOCC3)C[C@H]21` the INHIBITION was 18.31%. `CN(Cc1cnc(N)nc1)C(=O)c1coc(COc2ccccc2)n1` gave an INHIBITION of -31.73%. In the case of `Cc1cc(NC(=O)c2ccc(CN3CC[C@H](O)C3)cc2)ccc1F`, the INHIBITION is reported as 82.91%. With `CCn1cc(CN2CCCN(C(=O)CCN3CCCC3=O)CC2)cn1` the INHIBITION was -35.65%. For `COC[C@]1(O)CCN(C(=O)c2ccc(CN(C)C)o2)CC1(C)C`, the INHIBITION was 8.88%. Compound `CN(C)C(=O)N1CCC(C(=O)N2CCOC(CC3CCCCC3)C2)CC1` (stereo not given) has an INHIBITION of 54.77%. Work on `COCCN1C[C@@H](C(=O)O)[C@H](c2ccccc2C)C1` yielded an INHIBITION of 42.2%. With `c1csc(C2(NCc3csc(C4CC4)n3)CCCC2)n1` the INHIBITION was -56.92%. `O=C(CC1CC1)N1CCC2(CC1)C(=O)NCCN2Cc1ccccc1` showed an INHIBITION of 52.36%. `Cn1cnc2c1CCN(Cc1cccc(OCC(N)=O)c1)C2` was tested, and the INHIBITION was 3.9%. For `CCC(CC)n1nc(C)cc1NC(=O)C1CCCO1` (stereo not given), the INHIBITION was 53.61%. Compound `CC1CCN(C(=O)[C@@H]2CC[C@@H]3[C@@H](CCN3c3ncc(F)cn3)O2)CC1` has an INHIBITION of 3.63%. Compound `Brc1csc(CNCc2nnc3n2CCC3)c1` has an INHIBITION of 26.81%. Compound `CN(Cc1nnnn1C1CC1)c1cccc2ccccc12` has an INHIBITION of 4.86%. `CCc1nnsc1C(=O)NC1CCN(c2ccccn2)CC1` was tested, and the INHIBITION was 11.97%. With `CC(C)c1nn(C)c(N(C)C)c1CNCCC(=O)NC1CCCCC1` the INHIBITION was 39.72%. With `COCCN1CCc2cc(C(=O)NCC3CC3)c(NC(C)C)nc2CC1` the INHIBITION was 25.35%. Compound `CC1N(C)C(=O)COC12CCN(C(=O)Cc1ccsc1)CC2` (stereo not given) has an INHIBITION of 2.18%. In the case of `Cc1nn(C)c(N(C)C)c1CNCc1cccnc1OC(C)C`, the INHIBITION is reported as 53.98%. With `Cc1nc(CNCc2c(C)nn(C)c2N2CCOCC2)cs1` the INHIBITION was -14.3%. `COc1cccc(OCC2CCCN(C(=O)c3cnn(C)c3)C2)c1` (stereo not given) showed an INHIBITION of 29.13%.
